This is part of a sample that, as a whole, favours compounds with a hit. Of some 83,000 tested, about 20% had one in any assay.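 Note: values are percent growth. 100 is the growth of untreated cells, values between 100 and 0 indicate rising inhibition; between -100 and 0 indicates cell death.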 Activity calls are given as the source filed them. How the source made its calls: active means growth percent below 10; inactive means the rest.
Experiments:
Assay in all cases: NCI-60 one-dose screen, 48 h (100 = growth as untreated, 0 = no growth, -100 = all killed)
Settings in all cases: 10 µM unless noted
NCI-H23 lung = tested on: NCI-H23 lung
NCI-H226 lung = tested on: NCI-H226 lung
NCI-H322M lung = tested on: NCI-H322M lung
HOP-62 NSCLC = tested on: HOP-62 NSCLC
NCI-H460 lung = tested on: NCI-H460 lung
HOP-92 NSCLC = tested on: HOP-92 NSCLC
NCI-H522 lung = tested on: NCI-H522 lung
A549/ATCC NSCLC = tested on: A549/ATCC NSCLC
786-0 renal = tested on: 786-0 renal
COLO 205 colon = tested on: COLO 205 colon

Measured: growth

CC1OC(O[C@@H]2C(O)C(CO)OC(O[C@H]3COC(O[C@H]4CC[C@]5(C)[C@H]6CC[C@]78OC[C@@]9(CC[C@](C)(C=O)C[C@H]97)[C@H](O)C[C@@]8(C)[C@]6(C)CC[C@H]5C4(C)C)[C@@H](OC4OC(CO)[C@@H](O)[C@@H](O)[C@@H]4O)[C@@H]3O)[C@H]2OC2OC[C@@H](O)[C@@H](O)[C@@H]2O)[C@@H](O)[C@@H](O)[C@H]1O (stereo not given in full)
inactive: NCI-H460 lung 74.1% | HOP-92 NSCLC 15.5%
active: NCI-H23 lung -15.2% | NCI-H226 lung -47.5% | NCI-H322M lung -35.3% | HOP-62 NSCLC -74.6% | NCI-H522 lung -55.4% | A549/ATCC NSCLC -63.3% | 786-0 renal -53% | COLO 205 colon -37.7%

Cc1ccc(NC(=O)c2cccc(CN3CCN(C)CC3)c2)cc1Oc1ccc(-c2[nH]nc3ncnc(N)c23)cc1
inactive: NCI-H23 lung 75.6% | NCI-H226 lung 76.9% | NCI-H322M lung 83.9% | HOP-62 NSCLC 80.9% | NCI-H460 lung 72.8% | HOP-92 NSCLC 65.3% | NCI-H522 lung 77.1% | A549/ATCC NSCLC 61.9% | 786-0 renal 40.8% | COLO 205 colon 10.1%

CCOP(=O)(OCC)OC[C@]12CCC(C)(C)C[C@H]1C1=CC[C@@H]3[C@@]4(C)C/C(=C\c5cccnc5)[C@H](OP(=O)(OCC)OCC)C(C)(C)[C@@H]4CC[C@@]3(C)[C@]1(C)CC2
active: HOP-92 NSCLC -1.51% | COLO 205 colon -5.36%
inactive: NCI-H23 lung 18.3% | NCI-H226 lung 34.2% | NCI-H322M lung 61.1% | HOP-62 NSCLC 36.8% | NCI-H460 lung 10.8% | NCI-H522 lung 19.8% | A549/ATCC NSCLC 16.3% | 786-0 renal 36.2%

CC1(C)CC[C@]2(C(=O)O)CC[C@]3(C)C(=CCC4[C@@]5(C)C[C@@H](O)[C@@H]6OC(c7cccc([N+](=O)[O-])c7)OC[C@@]6(C)C5CC[C@]43C)C2C1 (stereo not given in full)
inactive: NCI-H23 lung 73.6% | NCI-H226 lung 77.2% | NCI-H322M lung 41.7% | HOP-62 NSCLC 65.2% | NCI-H460 lung 65.4% | HOP-92 NSCLC 69.1% | NCI-H522 lung 71.8% | A549/ATCC NSCLC 37.1% | 786-0 renal 90.9% | COLO 205 colon 53%

COc1cc(/C=N/n2cnc3oc(-c4ccccc4)cc3c2=N)cc(CN2CCCC2)c1O
active: NCI-H460 lung -58.6% | 786-0 renal -81%
inactive: NCI-H23 lung 103% | NCI-H226 lung 90.5% | NCI-H322M lung 96.7% | HOP-62 NSCLC 85.5% | HOP-92 NSCLC 77.9% | NCI-H522 lung 96.4% | A549/ATCC NSCLC 64.7% | COLO 205 colon 11.8%

O=C1[C@H]2Cc3c([nH]c4ccccc34)[C@H](c3ccc(Cl)cc3)N2C(=O)CN1C1CCN(Cc2c(Cl)cccc2Cl)CC1
inactive: NCI-H23 lung 86.5% | NCI-H226 lung 72.5% | NCI-H322M lung 96.9% | HOP-62 NSCLC 80.1% | NCI-H460 lung 68% | HOP-92 NSCLC 55.1% | NCI-H522 lung 75.3% | A549/ATCC NSCLC 66.9% | 786-0 renal 66% | COLO 205 colon 54.8%

COc1ccc([C@@H]2[C@@H](O)C(=O)N2c2cc(OC)c(OC)c(OC)c2)cc1Cl
inactive: NCI-H23 lung 28% | NCI-H226 lung 33.3% | NCI-H322M lung 44.8% | HOP-62 NSCLC 24.5% | A549/ATCC NSCLC 22.2% | 786-0 renal 18.9%
active: NCI-H460 lung 2.22% | HOP-92 NSCLC -2.92% | NCI-H522 lung -8.73% | COLO 205 colon -81.1%

N#Cc1c(NC(=O)c2ccc(F)c(Cl)c2)sc2c1CCC(=O)C2
inactive: NCI-H226 lung 18.3% | NCI-H322M lung 53.6% | A549/ATCC NSCLC 19.4% | 786-0 renal 21.3%
active: NCI-H23 lung -7.87% | HOP-62 NSCLC 8.63% | NCI-H460 lung 4.07% | HOP-92 NSCLC -37.4% | NCI-H522 lung 3.24% | COLO 205 colon -50.2%

CCOC(=O)c1ccc(N/C=C/C(=O)c2ccccc2)cc1
inactive: NCI-H23 lung 103% | NCI-H226 lung 105% | NCI-H322M lung 97% | HOP-62 NSCLC 111% | NCI-H460 lung 104% | HOP-92 NSCLC 124% | NCI-H522 lung 94.8% | A549/ATCC NSCLC 101% | 786-0 renal 94% | COLO 205 colon 101%

O=C1c2c(c3c4ccc(Br)cc4oc3c3[nH]c4ccccc4c23)C(=O)N1CCO
active: NCI-H460 lung 3.9%
inactive: NCI-H23 lung 46.3% | NCI-H226 lung 33.3% | NCI-H322M lung 68.1% | HOP-62 NSCLC 12.2% | HOP-92 NSCLC 62.3% | NCI-H522 lung 43.8% | A549/ATCC NSCLC 48.7% | 786-0 renal 30.9% | COLO 205 colon 52.4%

COC[C@]12CC[C@@H](C)[C@H](C)[C@H]1C1=CC[C@@H]3[C@@]4(C)CCCNC(C)(C)[C@@H]4CC[C@@]3(C)[C@]1(C)CC2
inactive: NCI-H23 lung 52.1% | NCI-H226 lung 58% | NCI-H322M lung 64.6% | HOP-62 NSCLC 40% | HOP-92 NSCLC 48.3% | A549/ATCC NSCLC 20.8% | 786-0 renal 21.1%
active: NCI-H460 lung -42.3% | NCI-H522 lung -31.9% | COLO 205 colon -52.4%

O=C(NNc1nc2cc(F)cc(F)c2n2cccc12)c1ccncn1
active: NCI-H226 lung 7.28% | NCI-H460 lung 7.43% | NCI-H522 lung -12.4% | 786-0 renal 7.83%
inactive: NCI-H23 lung 17.6% | NCI-H322M lung 28.6% | HOP-62 NSCLC 13.1% | HOP-92 NSCLC 67.4% | A549/ATCC NSCLC 13.4% | COLO 205 colon 11.5%

C=C(C)C(=O)O[C@H]1C[C@@]2(C)OC(=CC2=O)/C(C)=C\[C@H]2OC(=O)C(=C)[C@H]12
active: NCI-H23 lung -2.39% | NCI-H226 lung -1.67% | HOP-92 NSCLC -22% | NCI-H522 lung -72% | 786-0 renal -71.3% | COLO 205 colon -50.1%
inactive: NCI-H322M lung 79.9% | HOP-62 NSCLC 58.8% | NCI-H460 lung 13.3% | A549/ATCC NSCLC 58.5%

From PubChem BioAssay (NCI)
